Experiment [1] in a line: qHTS assay to identify small molecule agonists of the constitutive androstane receptor (CAR) signaling pathway - cell viability counter screen (AID 1224836). Also: nearly all actives have a fitted effect of over 45% in size. A digest of the protocol:
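Viability read-out: CellTiter-Fluor fluorescence after 23 h compound exposure at 37 C/5% CO2 in double-stable HepG2-CYP2B6-hCAR cells, with PK11195 present at 0.75 uM final; compounds tested in 15-point titration.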
For orientation: Quantitative high-throughput screening tests each substance at several concentrations.

Experiment [2] is described as follows: qHTS assay to identify small molecule antagonists of the constitutive androstane receptor (CAR) signaling pathway - cell viability counter screen (AID 1224837). Also: nearly all actives have a fitted effect of over 45% in size. A digest of the protocol: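 Using CellTiter-Fluor, viability is scored in HepG2 cells stably carrying hCAR and a 2.2kb CYP2B6 reporter after 23 hr compound exposure across 15 concentrations, with CITCO present at 50 nM.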

The target of experiment [3] is Nuclear receptor subfamily 1 group I member 3 (Homo sapiens) (UniProt Q14994). The experiment can be described thus: qHTS assay to identify small molecule antagonists of the constitutive androstane receptor (CAR) signaling pathway (AID 1224838).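 Also: HepG2 cells stably expressing hCAR with CYP2B6 luciferase reporter stimulated by CITCO; nearly all actives have a fitted effect of over 40% in size.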 Put shortly:
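Reporter luminescence was quantified after 24 h exposure of hCAR/CYP2B6-2.2kb double-stable HepG2 cells to compounds at 15 concentrations in the presence of 50 nM CITCO final.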

For experiment [4] the target is unchanged. Briefly: qHTS assay to identify small molecule agonists of the constitutive androstane receptor (CAR) signaling pathway (AID 1224839). Also: nearly all actives have a fitted effect of over 15% in size. Also: potency is read from the fitted curve at half-maximal effect. A digest of the protocol:
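Luminescence read-out (ONE-Glo, 30 min, room temperature) from double-stable HepG2-CYP2B6-hCAR cells exposed 24 h to 15-point compound series in presence of 0.75 uM PK11195 final.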

Experiment [5] is described as follows: qHTS assay to identify small molecule antagonists of the estrogen related receptor signaling pathway with the pleiotropic PPARgamma coactivator (PGC) from Tox21 10K library - cell viability counter screen (AID 1224840; active = well fitted cell-killing curve with a large enough effect in the repeat runs, not every such curve was filed as active; also: nearly all actives have a fitted effect of over 40% in size). A digest of the protocol: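 Here the PGC/ERR cells serve as a cytotoxicity control: they are exposed to compounds for 17.5 hours at 37 C, and live-cell signal is quantified using CellTiter-Fluor fluorescence.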

A short description of experiment [6]: qHTS assay to identify small molecule antagonists of the estrogen related receptor signaling pathway with the pleiotropic PPARgamma coactivator (PGC) from Tox21 10K library (AID 1224841; call rule not given here; also: actives are mostly falling curves and most rising ones were filed inactive; nearly all actives have a fitted effect of over 50% in size; also: potency is read from the fitted curve at half-maximal effect). A digest of the protocol: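 Each well held 2,000 PGC/ERR cells, pre-incubated six hours (37 C, 5% CO2). Test substances in DMSO were added by pin tool and left for 18 h at 37 C before luciferase detection by One-Glo.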

The nature of experiment [7]: qHTS assay to identify small molecule agonists of the estrogen related receptor signaling pathway with the pleiotropic PPARgamma coactivator (PGC) from Tox21 10K library (AID 1224842). Also: nearly all actives have a fitted effect of over 15% in size. A digest of the protocol:
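PGC/ERR reporter cell line, 2,000 cells per well, incubated 6 h at 37 C before 23 nL compound in DMSO was added. After 18 h at 37 C, One-Glo luminescence read following 30 min at room temperature.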

In experiment [8] the target is Thyrotropin receptor (Homo sapiens) (UniProt P16473). Briefly: qHTS assay to identify small molecule agonists of the thyroid stimulating hormone receptor (TSHR) signaling pathway (AID 1224843; calls by dose curve; also: nearly all actives have a fitted effect of over 45% in size). Put shortly: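 Steps: seed 800 TSHR-HEK293 cells per well; add test compound and hold 30 min at ambient temperature; dispense cAMP-d2 then anti-cAMP cryptate; incubate 1 h at ambient; measure fluorescence intensity.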

Experiment [9] is described as follows: qHTS assay to identify small molecule agonists of the hypoxia (HIF-1) signaling pathway - cell viability counter screen (AID 1224844; calls by dose curve; also: nearly all actives have a fitted effect of over 50% in size; also: potency is read from the fitted curve at half-maximal effect). Put shortly:
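Multiplexed with the HRE beta-lactamase assay, this viability read used CellTiter-Glo luminescence (30 min, RT) on HRE-bla ME-180 cells treated 17 hrs with compounds in 0.5% dialyzed FBS medium.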

Experiment [10] can be described thus: qHTS assay to identify small molecule agonists of H2AX (AID 1224845; active = well fitted activation curve with a large enough effect in the signal ratio in the repeat runs, not every such curve was filed as active; the % refers to the signal ratio). Put shortly: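 Wild-type CHO-K1 cells, plated overnight, exposed 3hr at 37C to 15 concentrations (0.76% DMSO final). Lysed, then HTRF anti-pH2AX (S139) cryptate and anti-H2AX-d2 antibodies, 24 hr room temperature; 665/620 nm emission read.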
Experiment [11] in a line: qHTS assay to identify small molecule agonists of the hypoxia (HIF-1) signaling pathway (AID 1224846; active = well fitted activation curve with a large enough effect in the signal ratio in the repeat runs, not every such curve was filed as active; the % refers to the signal ratio). A digest of the protocol:
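Hypoxia-pathway activation was scored as increased beta-lactamase from an HRE-controlled reporter in ME-180 cells; plated at 2,000 cells per well with 0.5% dialyzed FBS, they were exposed 17 hrs to compounds and then given CCF4-AM.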

A short description of experiment [12]: qHTS assay to identify small molecule agonists of H2AX - cell viability counter screen (AID 1224847; calls by dose curve; also: top concentration of the series differs between compounds; nearly all actives have a fitted effect of over 30% in size). A digest of the protocol:
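CHO-K1 wt, 1000 cells/well, o/n 37C; cpds 15 conc, 3 h 37C, 0.76% DMSO; CellTiter-Glo, 30 min RT, luminescence.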

A short description of experiment [13]: qHTS assay to identify small molecule antagonists of the estrogen related receptor (ERR) signaling pathway from Tox21 library (AID 1224848). Also: nearly all actives have a fitted effect of over 50% in size. A digest of the protocol:
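Luminescent reporter read-out (ONE-Glo) from NTP's ERR cell line after 18 h treatment at 37 C with DMSO-dissolved Tox21 compounds; cells pre-plated 6 h beforehand at 2,000 per well.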

Experiment [14] can be described thus: qHTS assay to identify small molecule agonists of the estrogen related receptor (ERR) signaling pathway from Tox21 library (AID 1224849; calls by dose curve; also: nearly all actives have a fitted effect of over 15% in size). The following applies: ERR reporter cell line, ONE-Glo luciferase, 18 h. Put shortly:
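Six hours post-seeding at 37 C/5% CO2, ERR cells receive DMSO-solubilised compounds; after 18 h at 37 C, ONE-Glo reagent is applied and luminescence recorded.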

Experiment [15] is described as follows: qHTS RealTime-Glo MT Cell Viability Assay in HepG2 cells - 24 hour (AID 1224867). Also: nearly all actives have a fitted effect of over 50% in size. Put shortly: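 Real-time, nonlytic viability: 600 HepG2 cells/well mixed with NanoLuc enzyme plus prosubstrate; 5 h settle, compound (DMSO) added by pintool; luminescence monitored over 40 h at 37 C.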
A short description of experiment [16]: qHTS RealTime-Glo MT Cell Viability Assay in HEK293 cells - 32 hour (AID 1224868). Also: nearly all actives have a fitted effect of over 50% in size. Also: potency is read from the fitted curve at half-maximal effect. As to activity change, negative = cytotoxic: top concentration of the series differs between compounds. A digest of the protocol: (§1)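 Cells + reagent dispensed (600 cells/well, HEK293) → 5 h at 37 C/5% CO2 → 23 nL compound in DMSO pinned → 40 h at 37 C → luminescence read at 0, 8, 16, 24, 32, 40 h.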
A short description of experiment [17]: A CellTox Green Cytotoxicity Assay to monitor cytotoxicity in HEK293 cells - 0 hour (AID 1224869). Also: nearly all actives have a fitted effect of over 50% in size. Put shortly:
(§2)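 Seeding of HEK293 cells together with cytotoxicity dye preceded a 5 h incubation at 37 C/5% CO2. Test compounds in DMSO were then added and fluorescence monitored across 40 h.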

The nature of experiment [18]: qHTS RealTime-Glo MT Cell Viability Assay in HepG2 cells - 40 hour (AID 1224870). Also: nearly all actives have a fitted effect of over 50% in size. Put shortly: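 HepG2 cells (600/well) mixed with RealTime-Glo MT reagent, settled 5 h at 37 C/5% CO2 before compound addition. Nonlytic NanoLuc luminescence from viable-cell prosubstrate reduction read repeatedly during 40 h treatment at 37 C.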
A short description of experiment [19]: A CellTox Green Cytotoxicity Assay to monitor cytotoxicity in HEK293 cells - 40 hour (AID 1224871). Also: nearly all actives have a fitted effect of over 45% in size. A digest of the protocol: as §2
The nature of experiment [20]: qHTS RealTime-Glo MT Cell Viability Assay in HEK293 cells - 16 hour (AID 1224872). A digest of the protocol:
as §1

Several values for one entry are separate records, joined by “and”; a condition that tells them apart may be missing. Identical values can stand only once. Inconclusive results are not listed. More than one record can exist for a structure, and the calls need not agree. Activity calls are given as the source filed them. Unless noted, calls follow the shape of the dose curve; as a rule, active = well fitted curve in the direction sought with a large enough effect in the repeat runs; inconclusive = weak or mixed curves; inactive = no such curve, though single readings can be large; an effect the other way counts as inactive or inconclusive.
% is scaled to controls: 0 for no effect and ±100 for the full control effect.

Thyrotropin receptor (Homo sapiens), sequence (P16473 whole entry, looked up): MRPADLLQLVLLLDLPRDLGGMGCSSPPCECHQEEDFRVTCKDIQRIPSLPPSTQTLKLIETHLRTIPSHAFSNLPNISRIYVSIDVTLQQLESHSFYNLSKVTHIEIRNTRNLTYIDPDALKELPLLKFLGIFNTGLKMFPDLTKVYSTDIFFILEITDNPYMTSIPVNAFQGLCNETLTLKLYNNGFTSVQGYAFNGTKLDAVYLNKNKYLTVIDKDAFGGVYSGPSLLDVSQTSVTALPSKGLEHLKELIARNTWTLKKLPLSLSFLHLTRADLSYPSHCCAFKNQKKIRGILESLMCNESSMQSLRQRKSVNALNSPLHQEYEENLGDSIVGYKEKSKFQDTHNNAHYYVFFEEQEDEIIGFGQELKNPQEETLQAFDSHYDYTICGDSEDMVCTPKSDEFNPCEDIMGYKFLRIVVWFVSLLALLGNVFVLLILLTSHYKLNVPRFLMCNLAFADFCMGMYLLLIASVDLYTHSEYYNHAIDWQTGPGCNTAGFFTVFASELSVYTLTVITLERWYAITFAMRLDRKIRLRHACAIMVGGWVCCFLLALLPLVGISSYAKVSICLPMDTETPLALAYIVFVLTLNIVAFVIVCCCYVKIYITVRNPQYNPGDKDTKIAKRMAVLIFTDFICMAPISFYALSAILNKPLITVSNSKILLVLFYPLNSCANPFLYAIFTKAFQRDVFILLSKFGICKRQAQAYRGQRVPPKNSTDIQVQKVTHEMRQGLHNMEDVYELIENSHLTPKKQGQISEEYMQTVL
Nuclear receptor subfamily 1 group I member 3 (Homo sapiens), sequence (Q14994 whole entry, looked up): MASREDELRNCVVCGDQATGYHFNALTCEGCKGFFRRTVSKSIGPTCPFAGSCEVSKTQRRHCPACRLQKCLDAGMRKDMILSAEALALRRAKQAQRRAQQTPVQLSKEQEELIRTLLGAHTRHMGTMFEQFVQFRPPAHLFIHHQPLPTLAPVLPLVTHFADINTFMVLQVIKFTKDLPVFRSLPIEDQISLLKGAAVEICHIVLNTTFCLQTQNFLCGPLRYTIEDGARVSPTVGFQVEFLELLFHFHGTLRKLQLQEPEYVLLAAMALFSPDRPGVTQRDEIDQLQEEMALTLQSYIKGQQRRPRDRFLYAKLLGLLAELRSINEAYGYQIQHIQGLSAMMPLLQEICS

In the case of `CCCCCCCCCCCCCCCCCl`, the viability change, negative = cytotoxic in [1] was -1.15% [at 19 µM] (inactive); in experiment [5] it was 6.02% [at 19 µM] (inactive). Further, the activity change, negative = cytotoxicity in experiment [2] was -1.23% [at 19 µM] (inactive); in [9] it was 8.74% [at 15.8 µM] (inactive); in experiment [12], 2.02% [at 31.6 µM] (inactive); in experiment [15], 5.56% [at 15.8 µM] (inactive); in experiment [20], 1.99% [at 15.8 µM] (inactive). In addition, the figures for the activity, negative = inhibition in experiment [3], in experiment [6] and in [13] were -1.8% [at 19 µM] (inactive), 65% [at 19 µM] (inactive) and 15.7% [at 19 µM] (inactive), respectively. Moreover, the activation in [4] was -1.81% [at 19 µM] (inactive); in experiment [7], 5.12% [at 19 µM] (inactive); in [8] it was 0.927% [at 19 µM] (inactive); in experiment [11], 0.196% [at 15.8 µM] (inactive). Moreover, in experiment [10], the activation (H2AX phosphorylation) is 1.73% [at 31.6 µM] (inactive). The activity change, positive = activation in [14] (at 19 µM (top of the series)) is 7.84% (inactive). Also, the activity change, negative = cytotoxic in experiment [16] is -2.48% [at 15.8 µM] (inactive); in [18] it was 12.5% [at 15.8 µM] (inactive). In addition, the cytotoxicity in experiment [17] was 1.64% [at 15.8 µM] (inactive). In experiment [19], the cytotoxicity increase was 10.8% [at 15.8 µM] (inactive).
On to `CC(C)(O)CCC(C)(C)O`, for which the Potency result in experiment [1], in experiment [2], in [3], in [4], in [5] and in [6] was “inactive” each time. For the same molecule, the Potency entry in [7], in experiment [8], in experiment [9], in experiment [10], in [11] and in [12] was “inactive” in each case. In addition, the Potency entry in [15], in experiment [16], in experiment [17], in [18], in [19] and in experiment [20] was “inactive” each time. In addition, in experiment [14] (at 92.4 µM (top of the series)), the activity change, positive = activation was -1.25% (inactive).
As to `COc1ccc(COC(C)=O)cc1`, the Potency entry in experiment [1], in [2], in experiment [3], in [4], in experiment [5] and in experiment [6] was “inactive” each time. In addition, the Potency result in [7], in experiment [8], in experiment [9], in experiment [10], in experiment [11] and in experiment [12] was “inactive” throughout. The Potency result in experiment [15], in [16], in [18], in [19] and in [20] was “inactive” throughout. In addition, the activity change, positive = activation in experiment [14] (at 92.4 µM (top of the series)) was 0.212% (inactive) and 1.93% (inactive).
As for `CCOc1ccc2c(c1)C(C)=CC(C)(C)N2`, the Potency result in [1], in experiment [2], in experiment [3], in experiment [5], in experiment [6] and in experiment [7] was “inactive” throughout. Moreover, the Potency result in [8], in experiment [9], in experiment [10], in [12], in experiment [13] and in experiment [15] was “inactive” in each case. Moreover, the Potency entry in experiment [16], in [19] and in experiment [20] was “inactive” throughout. Also, the Potency in [4] is 27.2 µM (active) and 27.3 µM (active). In addition, the activity change, positive = activation in experiment [14] (at 92.4 µM (top of the series)) is 1.57% (inactive) and 2.85% (inactive).
With `O=C1CC2(CCCC2)CC(=O)N1CCCCN1CCN(c2ncccn2)CC1`, the Potency entry in experiment [1], in experiment [2], in [3], in experiment [4], in [5] and in experiment [7] was “inactive” throughout. The Potency result in experiment [8], in experiment [10], in experiment [12], in experiment [15], in experiment [17] and in experiment [18] was “inactive” throughout. In experiment [19], the Potency entry was “inactive”. Besides, the Potency in experiment [6] was 19.3 µM (active) and inactive; in experiment [9], 4.36 µM (active) and inactive; in [16] it was 43.6 µM (active) and inactive. Besides, the activity change, positive = activation in [14] (at 42.5 µM (top of the series)) is -12.4% (inactive); in experiment [14] (at 92.4 µM (top of the series)), -47% (inactive).
For the molecule `COc1ccc(Cc2cnc(N)nc2N)cc1OC`, the Potency entry in experiment [1], in experiment [2], in experiment [3], in experiment [4], in experiment [5] and in experiment [6] was “inactive” each time. The Potency entry in experiment [7], in [8], in experiment [9], in experiment [10], in experiment [11] and in [12] was “inactive” throughout. The Potency entry in [13], in experiment [15], in experiment [16], in experiment [17], in experiment [18] and in [19] was “inactive” throughout. In experiment [20], the Potency entry is “inactive”. Moreover, the activity change, positive = activation in experiment [14] (at 42.5 µM (top of the series)) is 4.01% (inactive).

These data come from PubChem BioAssay (Tox21).
